ST2 IL33 inh = blocks human ST2 binding to IL-33. 78,000 compounds, 2.3% hits. Q01638. inhibition, % for hits at 17 µM. AlphaLISA ST2-Fc/biotin-IL-33 interaction, 1 h; in the data active = inhibition above about 30%
Target sequence (Q01638 whole entry, looked up): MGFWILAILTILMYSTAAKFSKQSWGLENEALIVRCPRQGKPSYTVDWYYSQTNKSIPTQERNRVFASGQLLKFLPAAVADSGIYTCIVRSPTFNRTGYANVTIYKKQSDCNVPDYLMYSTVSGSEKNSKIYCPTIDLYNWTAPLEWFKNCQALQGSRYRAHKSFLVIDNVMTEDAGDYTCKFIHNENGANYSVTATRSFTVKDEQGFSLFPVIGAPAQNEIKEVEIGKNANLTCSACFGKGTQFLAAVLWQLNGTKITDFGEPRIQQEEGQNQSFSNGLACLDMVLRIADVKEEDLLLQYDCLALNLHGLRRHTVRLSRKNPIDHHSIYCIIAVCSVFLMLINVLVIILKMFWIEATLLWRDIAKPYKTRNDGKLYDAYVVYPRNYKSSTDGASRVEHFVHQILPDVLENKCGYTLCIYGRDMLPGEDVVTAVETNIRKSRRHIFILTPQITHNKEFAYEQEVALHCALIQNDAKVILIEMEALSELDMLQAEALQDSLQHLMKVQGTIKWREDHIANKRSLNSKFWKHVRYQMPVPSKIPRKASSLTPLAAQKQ
Starred values were filed as active, the others as inactive; i = inactive; ! = not confirmed by another sample. The full list was thinned out, with hits kept by preference.

SMILES | ST2 IL33 inh
CCOc1ccc(N(CC(=O)O)S(=O)(=O)c2ccc(C)cc2)cc1 | i
N#C/C(=C\c1ccc(Br)o1)c1nc(-c2ccc(Cl)cc2)cs1 | 31.0%*
O=C(c1ccccc1)c1ccc(OCCN2CCCC2)cc1 | i
CCOC(=O)C1CCN(C(=O)C2c3ccccc3Oc3ccccc32)CC1 | i
COc1ccc(N/C=C(\C#N)c2nc(-c3cc4cc([N+](=O)[O-])ccc4oc3=O)cs2)c(OC)c1 | i
CCc1ncc(C(=O)NC(C)Cc2ccncc2)cn1 (stereo not drawn) | i
COc1ccc(-n2c(=O)[nH]cc(C(=O)Nc3ccc(F)cc3F)c2=O)cc1 | i
COc1ccc(NC(=O)c2cc3cc4ccc(C)cc4nc3s2)cc1OC | i
O=C(CNS(=O)(=O)c1ccc(Br)s1)N1CCC(Cc2ccccc2)CC1 | i
O=C(Nc1ccc(Oc2ccc(Cl)cc2)cc1)C(Cl)(Cl)Cl | i
CCOC(=O)C1(CCOc2ccccc2)CCN(C(=O)C2CC(C(C)C)=NO2)CC1 (stereo not drawn) | i
O=C(Cn1c(=O)[nH]c2ccsc2c1=O)N1CCN(c2ccccc2)CC1 | i
Cc1nccn1-c1ccc(NC(=O)C2CCCN2C(=O)C2CCCCC2)cc1 (stereo not drawn) | i
COc1ccccc1-c1coc2cc(OC(C)C(=O)OC3CCCCC3)ccc2c1=O (stereo not drawn) | i
C(=C\c1ccccn1)/c1cccc(-n2cnnc2)c1 | i
Cc1cc(NC(=O)c2cc(-c3ccc(Cl)c(Cl)c3)on2)no1 | i
COc1ccc(/C=C2/C(=O)N(c3ccc(Cl)c(Cl)c3)N=C2C)cc1Br | i
CCNc1ccc(Cl)cc1[N+](=O)[O-] | 31.0%*
O=C(c1cccnc1)N1N=C(c2ccc(Cl)cc2)CC1(O)C(F)(F)F (stereo not drawn) | i
CC1(C(=O)NC2CCCC2)COc2c(oc3ccccc23)C(=O)N1Cc1ccccc1F (stereo not drawn) | i
O=C1C(=C(c2ccccc2)c2ccccc2)C(=O)c2ccccc21 | 39.0%*
COc1ccc(CNC(=O)c2ccc3c(c2)NC(=O)C2CCCCN32)cc1 (stereo not drawn) | i
COc1ccc(-n2c(=O)c3c(n4cnnc24)-c2ccccc2CC32CCCC2)cc1 | i
Cc1ccc(S(=O)(=O)N2C[C@H]3C[C@H](O)[C@H](O)C[C@H]3C2)c(F)c1 | i
O=C(NC1C[C@@H]1c1ccccc1)[C@@H]1CC1c1ccccc1 (stereo partly drawn) | i
SMILES | ST2 IL33 inh
O=C(NC[C@H]1O[C@@H](CO)[C@@H](O)[C@H]1N1CCN(c2ccc(F)cc2)CC1)c1cccc(F)c1 | i
CNS(=O)(=O)c1ccc(OC)c(OC)c1 | i
CC(=O)N(c1ccc2oc(=O)sc2c1)S(=O)(=O)c1ccc(Br)cc1 | i
Cc1nnc(-c2ccccc2-c2cccc(CN3CCOCC3)c2)o1 | i
O=C1OC(c2ccc(Cl)cc2Cl)=N/C1=C\c1ccccc1 | i
O=C(Nc1ccccc1Oc1ccccc1)c1ccccc1[N+](=O)[O-] | i
C=CCn1c(=O)c(-c2ccc3ccccc3n2)cc2ccccc21 | i
CCSc1nc(CC(=O)NCc2ccc(CC)cn2)cs1 | i
CCCSc1nc2c(c(=O)n1-c1ccc(F)cc1)SCC2 | i
Cc1nnc(CN2CCOc3c(O)cc(-c4csc5ccccc45)cc3C2)o1 | i
O=C(NCc1ccccc1)C(Cc1ccccc1)N1C(=O)c2ccccc2C1=O (stereo not drawn) | i
O=c1oc2ccc(NS(=O)(=O)c3cccc4ccccc34)cc2s1 | i
CC(=O)N1N=C(c2ccccc2)CC1c1ccc(Br)cc1 (stereo not drawn) | i
Cc1c(NC(=O)C(c2ccccc2)c2ccccc2)cccc1[N+](=O)[O-] | 44.0%*
Cc1cc(C)c(S(=O)(=O)Nc2nc(C)cc(C)n2)c(C)c1 | i
CCOc1cc(C)c(Cl)cc1S(=O)(=O)N1CCNC(C(=O)O)C1 (stereo not drawn) | i
COc1ccc(N2CCN(S(=O)(=O)c3ccc(OC)cc3)CC2)cc1 | i
Cc1ccccc1NC(=O)CCC(=O)Nc1ccccc1C | i
COc1cc(/C=C2\SC(=Nc3c(C)n(C)n(-c4ccccc4)c3=O)NC2=O)ccc1O | i
Cc1nc2nc(SCC(=O)NC3CCCCC3)nn2c(C)c1Cc1ccccc1 | i
CCOc1ccc(-c2nnc3cccc(Cl)n23)cc1OC | 41.0%*
Cc1cc2n(n1)C(c1ccc(Cl)cc1)CC(c1ccccc1)=N2 (stereo not drawn) | 30.0%*!
Cc1ccc(Cl)cc1NC(=O)CN1CCN(Cc2ccccc2F)S1(=O)=O | 97.0%*
CC(=O)c1cccc(OCc2cc(C(=O)N3CCN(C4CCCC4)CC3)n[nH]2)c1 | i
N#CC1=C(N)N(c2ccc(Br)cc2F)C2=C(C(=O)CCC2)C1c1cccs1 (stereo not drawn) | i
SMILES | ST2 IL33 inh
O=C(c1ccc(-c2ccccc2)cc1)N1CCCCC1 | i
COc1cc(NC(=O)c2sc3nc(-c4ccc(F)cc4)ccc3c2N)cc(OC)c1OC | i
NS(=O)(=O)c1ccc(Nc2nc(-c3ccccn3)cs2)cc1 | i
CCOC(=O)C1CCCN(c2ncnc3c2cnn3-c2ccccc2)C1 (stereo not drawn) | i
O=C1C=CC(=O)C(C2=C3C(=O)N(CCc4ccccc4)CC(=O)N3CCC2)=C1 | 38.0%*
CCOC(=O)C1C(=O)C=C(c2ccc(OC)cc2)CC1c1ccc(C)cc1 (stereo not drawn) | i
O=C(CCCOc1ccc(Cl)cc1Cl)N1CCOCC1 | i
CC(C)(C)c1ccc(OCC(O)CN2CCCC2)cc1 (stereo not drawn) | i
CN(CCCc1cnn(C)c1)c1nc(-c2cccnc2)nc2c1cnn2C | 30.0%*
c1cnc(-c2cc(NCc3cccnc3)nc3[nH]ccc23)nc1 | 35.0%*
Cc1nc2ccccc2c2c1C(=O)N(C(C)Cc1ccccc1)C2=O (stereo not drawn) | 34.0%*
Cc1ccc(N=Cc2nc(-c3ccc(Br)cc3)oc2O)c(C)c1 | i
Cn1ncc2c(NCCN3CCCC3=O)nc(C(C)(C)C)nc21 | i
O=C1Nc2ccc(Br)cc2/C1=C/c1cccc(F)c1 | 30.0%*
CC(=O)N1CCC(N2C[C@@H]3OCC(=O)N(C)[C@@H]3C2)CC1 | i
COc1ccc(N2CCN(c3ccc([N+](=O)[O-])c4cccnc34)CC2)c([N+](=O)[O-])c1 | 55.0%*
CCOC(=O)c1c(NC(=O)CN2C(=O)CC(C)Sc3ccccc32)sc2c1CCCCC2 (stereo not drawn) | i
CCOc1ccccc1-c1nc(C(N)=O)c2c(n1)n(-c1ccc(C)c(C)c1)c(=O)n2CC | i
O=C1C(=O)N(Cc2ccccc2)c2ccc(Br)cc21 | 30.0%*
CN1C(=O)C(O)(CC(=O)c2cccc([N+](=O)[O-])c2)c2ccccc21 (stereo not drawn) | i
CCCCOc1ccc(C2=N/C(=C\c3ccc([N+](=O)[O-])cc3)C(=O)O2)cc1 | i
CN1CCCN(Cc2cccc(Oc3ccccc3)c2)CC1 | i
Cc1cc(NCCCN(C)C)n2c(nc3ccccc32)c1C#N | i
COc1ccc(CCNC(=O)c2sc3nc(-c4ccc(OC)cc4)ccc3c2N)cc1 | i
CCSc1nnc2n(C)c(=O)c3c(n12)-c1ccccc1CC31CCCCC1 | i
SMILES | ST2 IL33 inh
CN1C[C@@H](NS(=O)(=O)c2ccccc2)C[C@H]1c1nc(-c2ccc(Cl)cc2)no1 | i
O=C(Nc1ccc(O)cc1)C1CC=CCC1 (stereo not drawn) | 34.0%*
CC(=O)Nc1cccc(C(=O)O)c1 | i
COc1ccc2cc3cc(C(=O)Nc4ccc(F)cc4F)sc3nc2c1 | 35.0%*
CN1C[C@@H](NC(=O)Nc2cccc(F)c2)C[C@H]1c1nc(-c2cccnc2)no1 | i
COc1ccc(/C=C2/C(=O)N(c3ccc(Cl)c(Cl)c3)N=C2C)cc1[N+](=O)[O-] | i
Nc1nonc1-c1noc(COc2ccc(Cl)cc2)n1 | i
O=C1N=C(N2CCOCC2)S/C1=C/c1ccc(-c2ccccc2)o1 | 34.0%*
Cc1c(Br)cc(C(=O)N2CCCCC2)c(C)c1C | i

Screens (PubChem BioAssay)
